SMILES strings stand for the structures. Results filed as inconclusive are left out. The source made the active and inactive calls. How the source made its calls: active means hit-call score of the fitted dose curve at least 0.9, where 1 is the maximum; inconclusive means response in the unintended direction; inactive means score below 0.9.

Assay [1] has as its target human Peroxisome Proliferator-activated Receptor alpha (PPARa), PPARA (gene 5465) (UniProt Q07869). As to the kind of experiment: ATG_PPARa_TRANS: Attagene TRANS-FACTORIAL HepG2 Assay for human Peroxisome Proliferator-activated Receptor alpha (PPARa) (AID 2283001). The method in brief: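 HepG2 cells transiently transfected with multiplexed GAL4-UAS reporter units and chimeric NR-Gal4 constructs were dosed for 24 h. Reporter mRNA was measured by RT-PCR with fluorescent labelling and capillary electrophoresis; gain of signal fitted against DMSO.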

In assay [2] the target is human Peroxisome Proliferator-activated Receptor delta (PPARd), PPARD (gene 5467) (UniProt Q03181). As to the kind of experiment: ATG_PPARd_TRANS: Attagene TRANS-FACTORIAL HepG2 Assay for human Peroxisome Proliferator-activated Receptor delta (PPARd) (AID 2283002). The method in brief: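 Multiplexed trans-activation format: HepG2 liver cells expressing exogenous NR-Gal4 chimeras and GAL4-UAS reporters were exposed for 24 h. Reporter mRNA was detected by RT-PCR with capillary electrophoresis fluorescence; activity fitted as gain of signal relative to DMSO.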
Sequence of human Peroxisome Proliferator-activated Receptor delta (PPARd), PPARD (gene 5467) (Q03181 whole entry, looked up, the tested form may be a part): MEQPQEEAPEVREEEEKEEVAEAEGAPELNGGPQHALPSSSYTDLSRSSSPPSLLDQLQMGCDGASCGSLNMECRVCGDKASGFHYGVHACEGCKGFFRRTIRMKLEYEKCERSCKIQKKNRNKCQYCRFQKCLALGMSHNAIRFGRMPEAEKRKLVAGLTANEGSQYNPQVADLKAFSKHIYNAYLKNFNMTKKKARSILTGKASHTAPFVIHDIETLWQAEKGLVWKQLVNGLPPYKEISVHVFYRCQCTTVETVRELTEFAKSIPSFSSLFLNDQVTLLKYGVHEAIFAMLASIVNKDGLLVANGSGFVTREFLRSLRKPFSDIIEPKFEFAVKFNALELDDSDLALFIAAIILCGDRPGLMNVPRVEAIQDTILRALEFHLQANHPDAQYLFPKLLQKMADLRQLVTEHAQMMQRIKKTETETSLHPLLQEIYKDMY

The target in assay [3] is Peroxisome proliferator-activated receptor gamma (Homo sapiens) (UniProt P37231). The assay can be described thus: ATG_PPARg_TRANS: Attagene TRANS-FACTORIAL HepG2 Assay for human Peroxisome Proliferator-activated Receptor-gamma (PPARg) (AID 2283007). Put shortly:
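HepG2 cells transiently transfected with multiplexed GAL4-UAS reporter units and exogenous chimeric NR-Gal4 proteins; reporter mRNA quantified after 24 h compound exposure by RT-PCR, fluorescent labelling, HpaI digestion and capillary electrophoresis; gain-of-signal fitted versus DMSO baseline.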

Assay [4] has as its target human Retinoic Acid Receptor beta (RARb), RARB (gene 5915) (UniProt P10826). As to the kind of experiment: ATG_RARb_TRANS: Attagene TRANS-FACTORIAL HepG2 Assay for human Retinoic Acid Receptor beta (AID 2283004). The method in brief:
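Fluorescent capillary-electrophoresis detection of GAL4-UAS reporter mRNA defines the endpoint, with induction over DMSO-treated wells scored as activity. Transiently transfected human hepatoma HepG2 cells expressing exogenous NR–Gal4 proteins are exposed to test chemicals for 24 h.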

The target in assay [5] is Retinoic acid receptor alpha (Homo sapiens) (UniProt P10276). The assay can be described thus: ATG_RARa_TRANS: Attagene TRANS-FACTORIAL HepG2 Assay for human Retinoic Acid Receptor alpha (RARa) (AID 2283005). Put shortly:
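HepG2 cells transiently transfected with multiple reporter units expressing chimeric RARα-GAL4 fusion, with GAL4-UAS-driven reporters. After 24 h compound exposure, reporter mRNA induction quantified by RT-PCR and capillary electrophoresis with fluorescent labeling; gain-of-signal fitted relative to DMSO control.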

Assay [6] concerns the target Nuclear receptor subfamily 1 group I member 2 (Homo sapiens) (UniProt O75469). As to the kind of experiment: ATG_PXR_TRANS: Attagene TRANS-FACTORIAL HepG2 Assay for human Pregnane X Receptor (PXR) (AID 2283008). Put shortly:
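Fluorescence intensity of FAM-labelled, HpaI-digested reporter amplicons, separated by capillary electrophoresis, quantifies induction. HepG2 cells with PXR-Gal4 trans-reporter system were exposed 24 h; DMSO defines baseline.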

For assay [7], the target named is human Retinoic Acid Receptor gamma (RARg), RARG (gene 5916) (UniProt P13631). As to the kind of experiment: ATG_RARg_TRANS: Attagene TRANS-FACTORIAL HepG2 Assay for human Retinoic Acid Receptor gamma (RARg) (AID 2283009). Put shortly: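 HepG2, RARg-GAL4 TRANS system, 24 h exposure; reporter mRNA by RT-PCR + CE fluorescence; increase over DMSO.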
Sequence of human Retinoic Acid Receptor gamma (RARg), RARG (gene 5916) (P13631 whole entry, looked up, the tested form may be a part): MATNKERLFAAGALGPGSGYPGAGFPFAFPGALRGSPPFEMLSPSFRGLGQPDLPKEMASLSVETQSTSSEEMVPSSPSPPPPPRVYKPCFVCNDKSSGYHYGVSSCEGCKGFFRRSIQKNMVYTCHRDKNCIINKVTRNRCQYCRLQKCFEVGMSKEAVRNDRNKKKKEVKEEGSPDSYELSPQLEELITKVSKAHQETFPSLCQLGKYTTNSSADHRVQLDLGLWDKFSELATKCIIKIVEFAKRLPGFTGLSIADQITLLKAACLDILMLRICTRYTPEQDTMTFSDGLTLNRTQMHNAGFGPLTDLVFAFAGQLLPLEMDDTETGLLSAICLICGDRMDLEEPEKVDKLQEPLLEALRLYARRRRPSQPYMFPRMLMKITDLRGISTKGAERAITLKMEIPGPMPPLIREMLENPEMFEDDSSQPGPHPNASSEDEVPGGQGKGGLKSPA

Sequence of Nuclear receptor subfamily 1 group I member 2 (Homo sapiens) (O75469 whole entry, looked up, the tested form may be a part): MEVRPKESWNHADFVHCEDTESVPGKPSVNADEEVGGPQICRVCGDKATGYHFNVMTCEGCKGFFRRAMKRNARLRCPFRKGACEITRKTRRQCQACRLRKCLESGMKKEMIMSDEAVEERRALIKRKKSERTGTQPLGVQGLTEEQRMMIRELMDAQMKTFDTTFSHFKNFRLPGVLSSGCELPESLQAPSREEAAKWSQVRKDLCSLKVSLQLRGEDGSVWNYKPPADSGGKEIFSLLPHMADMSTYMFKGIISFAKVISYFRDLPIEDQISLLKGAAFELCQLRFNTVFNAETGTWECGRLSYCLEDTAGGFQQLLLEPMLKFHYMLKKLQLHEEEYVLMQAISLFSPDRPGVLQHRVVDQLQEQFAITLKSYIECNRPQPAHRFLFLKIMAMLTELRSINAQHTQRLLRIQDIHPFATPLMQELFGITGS
Sequence of human Peroxisome Proliferator-activated Receptor alpha (PPARa), PPARA (gene 5465) (Q07869 whole entry, looked up, the tested form may be a part): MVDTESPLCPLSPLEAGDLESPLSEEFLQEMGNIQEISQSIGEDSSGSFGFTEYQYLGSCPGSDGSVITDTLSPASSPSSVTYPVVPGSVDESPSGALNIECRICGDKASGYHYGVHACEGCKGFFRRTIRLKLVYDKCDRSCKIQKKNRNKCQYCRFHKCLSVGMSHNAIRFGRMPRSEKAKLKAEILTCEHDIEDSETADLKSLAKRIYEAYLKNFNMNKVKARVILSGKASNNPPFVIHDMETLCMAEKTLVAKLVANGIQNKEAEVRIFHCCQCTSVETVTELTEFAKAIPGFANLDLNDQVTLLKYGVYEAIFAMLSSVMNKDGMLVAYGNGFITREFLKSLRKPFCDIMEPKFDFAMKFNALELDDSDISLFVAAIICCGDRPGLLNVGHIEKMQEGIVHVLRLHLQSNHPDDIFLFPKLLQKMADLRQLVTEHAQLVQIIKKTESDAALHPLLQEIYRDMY
Sequence of Retinoic acid receptor alpha (Homo sapiens) (P10276 whole entry, looked up, the tested form may be a part): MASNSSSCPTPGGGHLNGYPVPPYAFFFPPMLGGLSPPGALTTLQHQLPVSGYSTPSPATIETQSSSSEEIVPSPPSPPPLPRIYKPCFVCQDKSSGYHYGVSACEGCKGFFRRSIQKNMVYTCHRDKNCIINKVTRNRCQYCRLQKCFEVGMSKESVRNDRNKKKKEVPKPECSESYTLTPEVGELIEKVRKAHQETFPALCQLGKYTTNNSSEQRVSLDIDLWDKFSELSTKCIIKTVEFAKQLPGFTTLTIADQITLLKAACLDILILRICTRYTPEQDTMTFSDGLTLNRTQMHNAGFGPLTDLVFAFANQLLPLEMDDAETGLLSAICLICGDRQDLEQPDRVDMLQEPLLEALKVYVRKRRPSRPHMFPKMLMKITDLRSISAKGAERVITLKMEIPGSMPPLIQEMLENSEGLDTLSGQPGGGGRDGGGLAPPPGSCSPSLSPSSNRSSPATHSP
Sequence of human Retinoic Acid Receptor beta (RARb), RARB (gene 5915) (P10826 whole entry, looked up, the tested form may be a part): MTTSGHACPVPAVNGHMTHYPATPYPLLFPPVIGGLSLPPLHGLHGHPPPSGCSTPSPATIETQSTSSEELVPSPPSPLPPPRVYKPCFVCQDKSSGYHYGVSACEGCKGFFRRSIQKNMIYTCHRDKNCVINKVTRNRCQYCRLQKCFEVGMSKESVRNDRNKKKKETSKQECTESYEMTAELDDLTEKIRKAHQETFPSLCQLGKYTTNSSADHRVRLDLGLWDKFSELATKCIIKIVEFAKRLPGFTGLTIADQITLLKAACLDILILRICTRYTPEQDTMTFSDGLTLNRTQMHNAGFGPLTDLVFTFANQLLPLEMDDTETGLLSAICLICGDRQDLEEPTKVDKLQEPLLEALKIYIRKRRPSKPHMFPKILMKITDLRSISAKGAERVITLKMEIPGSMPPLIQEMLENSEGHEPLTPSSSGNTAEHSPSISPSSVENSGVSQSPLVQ
Sequence of Peroxisome proliferator-activated receptor gamma (Homo sapiens) (P37231 whole entry, looked up, the tested form may be a part): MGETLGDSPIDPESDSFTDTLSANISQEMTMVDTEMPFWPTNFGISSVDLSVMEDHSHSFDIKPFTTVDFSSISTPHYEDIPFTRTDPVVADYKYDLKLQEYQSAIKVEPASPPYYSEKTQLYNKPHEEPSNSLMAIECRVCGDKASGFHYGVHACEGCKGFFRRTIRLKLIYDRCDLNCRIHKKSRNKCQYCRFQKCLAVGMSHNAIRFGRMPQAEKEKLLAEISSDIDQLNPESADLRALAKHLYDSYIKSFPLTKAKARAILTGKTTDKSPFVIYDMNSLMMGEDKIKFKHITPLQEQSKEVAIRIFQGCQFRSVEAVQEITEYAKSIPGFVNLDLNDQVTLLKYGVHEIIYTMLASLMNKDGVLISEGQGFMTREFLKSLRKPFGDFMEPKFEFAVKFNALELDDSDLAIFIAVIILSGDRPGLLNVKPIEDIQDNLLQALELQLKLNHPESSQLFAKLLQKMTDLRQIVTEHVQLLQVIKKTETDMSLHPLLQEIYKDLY

For the compound `CC(CC=O)CC(C)(C)C` (configuration not stated), the result in assay [1], in assay [2] and in assay [3] was inactive.
Turning to `CC1=NN(c2ccc(S(=O)(=O)O)cc2)C(=O)C1N=Nc1ccccc1` (configuration not stated), the call in assay [1], in assay [2], in assay [4], in assay [5], in assay [3] and in assay [6] was inactive. In addition, the compound was classed as inactive in assay [7].
For the compound `O=S(=O)(O)c1ccc(Nc2nc(Nc3ccc(C=Cc4ccc(Nc5nc(Nc6ccc(S(=O)(=O)O)cc6)nc(N(CCO)CCO)n5)cc4S(=O)(=O)O)c(S(=O)(=O)O)c3)nc(N(CCO)CCO)n2)cc1`, the compound was classed as inactive in assay [1], in assay [2], in assay [5] and in assay [3].
Consider `CC(C)c1ccc2ncccc2c1`, for which the result in assay [1], in assay [2], in assay [4], in assay [5] and in assay [7] was inactive. The AC50 in assay [6] was 21.4 µM (active).
For the compound `Cc1ccc2c(c1)CCCN2`, the outcome in assay [1], in assay [2], in assay [4], in assay [3] and in assay [6] was inactive.
As for `CCC(C)N` (configuration not stated), the outcome in assay [1], in assay [2], in assay [4] and in assay [3] was inactive.
`CC1(C)CCC[C@]2(C)[C@H]3CC(=O)O[C@]3(C)CC[C@@H]12`: the compound was classed as inactive in assay [1], in assay [2], in assay [5], in assay [3] and in assay [7]. Moreover, the AC50 in assay [6] is 6.22 µM (active).
As for `CC=CC(=O)OCC(C)C`, the outcome in assay [1], in assay [2], in assay [4], in assay [5], in assay [3] and in assay [6] was inactive. For the same compound, the outcome in assay [7] was inactive.
Regarding `Nc1ccc(O)c([N+](=O)[O-])c1`, the compound was classed as inactive in assay [1], in assay [2], in assay [3] and in assay [6].
For the compound `CO[Si](CCCS)(OC)OC`, the outcome in assay [1], in assay [2], in assay [3] and in assay [6] was inactive.
On to `CCCCOC(=O)CCC(C)=O`, for which the compound was called inactive in assay [1], in assay [2], in assay [3] and in assay [6].
Consider `CC1OC(=O)C(C)OC1=O` (configuration not stated), for which the compound was classed as inactive in assay [1], in assay [2], in assay [4], in assay [3] and in assay [6].
Take `O=C(O)/C=C/c1ccccc1`: the compound was classed as inactive in assay [1], in assay [2] and in assay [3].

What is called AC50 is the concentration giving half of the maximal activity seen.
